Calls of active or inactive are those of the source.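 The calls were made as follows: active = cell killing, with a fitted active concentration at or below twice the top valid dose tested; inconclusive = flat fit with 30 to 70 percent signal loss, or poor fit; inactive = effect in the rising direction, plus the rest.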
Assay: viability loss in A549 lung cancer cells – cell-based, CellTiter-Glo luminescence, dry powder, set 4, cytotoxicity control, dose response (AID 743157)
Settings: CellTiter-Glo ATP luminescence, 72 h; series mostly up to 50 µM

SMILES | outcome | activity change, negative = cytotoxicity
Cc1c(C(=O)O)sc2nc(/C=C/c3cccc([N+](=O)[O-])c3)[nH]c(=O)c12 | inactive | –
Cc1c(C(=O)O)sc2nc(/C=C/c3ccc(O)cn3)[nH]c(=O)c12 | – | 4.16% [at 1.2 µM] (inactive)
Cc1c(C(=O)O)sc2nc(/C=C/c3cccc(C(=O)O)c3)[nH]c(=O)c12 | inactive | –
Cc1c(C(=O)O)sc2nc(/C=C/c3ccnc4ccccc34)[nH]c(=O)c12 | inactive | –
Cc1c(C(=O)O)sc2nc(/C=C/c3cnc4ccccc4c3)[nH]c(=O)c12 | inactive | –
Cc1c(C(=O)O)sc2nc(/C=C/c3cccc(N4CCNCC4)c3)[nH]c(=O)c12 | inactive | –
Cc1c(C(=O)O)sc2nc(/C=C/C=C/c3ccccc3)[nH]c(=O)c12 | inactive | –
Cc1c(C(=O)O)sc2nc(/C=C/c3cccnc3N)[nH]c(=O)c12 | – | -7.98% [at 12 µM] (inactive)
Cc1c(C(=O)O)sc2nc(/C=C/c3ccccc3)[nH]c(=O)c12 | inactive | –
Cc1c(C(=O)O)sc2nc(/C=C/c3cccnc3)[nH]c(=O)c12 | inactive | –
Cc1c(C(=O)O)sc2nc(/C=C/c3cccc(O)c3)[nH]c(=O)c12 | inactive | –
Cc1c(C(=O)O)sc2nc(/C=C/C3CC3)[nH]c(=O)c12 | inactive | –
Cc1c(C(=O)O)sc2nc(/C=C/c3cc4ccccc4cn3)[nH]c(=O)c12 | inactive | –
Cc1c(C(=O)O)sc2nc(/C=C/c3ccccn3)[nH]c(=O)c12 | inactive | –
COc1cccc(/C=C/c2nc3sc(C(=O)O)c(C)c3c(=O)[nH]2)c1 | inactive | –
Cc1c(C(=O)O)sc2nc(/C=C/c3ccc4[nH]ccc4c3)[nH]c(=O)c12 | inactive | –
Cc1c(C(=O)O)sc2nc(/C=C/c3ccc(N)nc3)[nH]c(=O)c12 | inactive | –
Cc1c(C(=O)O)sc2nc(/C=C/c3cccc(OC(F)(F)F)c3)[nH]c(=O)c12 | inactive | –
Cc1c(C(=O)O)sc2nc(/C=C/c3cccc(N4CCOCC4)n3)[nH]c(=O)c12 | inactive | –
Cc1c(C(=O)O)sc2nc(/C=C/c3ccc4[nH]ccc4n3)[nH]c(=O)c12 | – | 6.14% [at 12 µM] (inactive)
Cc1c(C(=O)O)sc2nc(/C=C/c3ccc4ccccc4c3)[nH]c(=O)c12 | inactive | –
Cc1c(C(=O)O)sc2nc(/C=C/c3cccc(F)c3)[nH]c(=O)c12 | inactive | –
Cc1c(C(=O)O)sc2nc(CCc3cccc(O)c3)[nH]c(=O)c12 | inactive | –
Cc1c(C(=O)O)sc2nc(/C=C/c3cccc(N)c3)[nH]c(=O)c12 | inactive | –
Cc1c(C(=O)O)sc2nc(/C=C/c3ccccc3O)[nH]c(=O)c12 | inactive | –
Cc1c(C(=O)O)sc2nc(/C=C/c3ccc4cc[nH]c4c3)[nH]c(=O)c12 | inactive | –
Cc1c(C(=O)O)sc2nc(/C=C/c3cccc(C(F)(F)F)c3)[nH]c(=O)c12 | inactive | –
Cc1c(C(=O)O)sc2nc(/C=C/c3cccc(=O)[nH]3)[nH]c(=O)c12 | inactive | –
Cc1c(C(=O)O)sc2nc(/C=C/c3cccc(C(N)=O)c3)[nH]c(=O)c12 | inactive | –
Cc1c(C(=O)O)sc2nc(/C=C/c3ccncc3)[nH]c(=O)c12 | inactive | –
